Source: PubChem BioAssay (Tox21)
Results filed as inconclusive are left out. The source made the active and inactive calls. Unless noted, the call rests on the fitted dose curve; in most records, active means well fitted curve in the direction sought with a large enough effect in the repeat runs; inconclusive means weak or mixed curves; inactive means no such curve, though single readings can be large; an effect the other way counts as inactive or inconclusive.

How the values were obtained:
[1] = molecular target: Peroxisome proliferator-activated receptor delta (Homo sapiens) (UniProt Q03181); assay: qHTS assay to identify small molecule agonists of the peroxisome proliferator-activated receptor delta (PPARd) signaling pathway (AID 743212; calls by dose curve)
How it was run: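 Cells expressing a UAS-driven beta-lactamase reporter (PPARd-bla HEK293H) were given test compounds after a 5 h settle and kept at 37 C. Reporter activity was then measured as FRET fluorescence using LiveBLAzer B/G substrate.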

[2] = molecular target: Peroxisome proliferator-activated receptor delta (Homo sapiens) (UniProt Q03181); assay: qHTS assay to identify small molecule antagonists of the peroxisome proliferator-activated receptor delta (PPARd) signaling pathway (AID 743215; active means well fitted inhibition curve with a large enough effect in the signal ratio in the repeat runs, not every such curve was filed as active; the % refers to the signal ratio;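 further: cells stimulated with agonist L165041 at 300 nM final during compound exposure; series mostly up to about 62 µM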)
How it was run: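 Fluorescence from cleaved LiveBLAzer B/G FRET substrate (2 h, room temperature) reports PPARd-driven beta-lactamase in HEK293H UAS-bla cells. Cells had been treated 17 h at 37 C with compound plus 300 nM final L165041.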

[3] = qHTS assay to identify small molecule agonists of the farnesoid-X-receptor (FXR) signaling pathway - cell viability counter screen (AID 743218); further: nearly all actives have a fitted effect of over 45% in size
How it was run: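 Readout: CellTiter-Glo luminescence, 30 min RT, multiplexed after the FXR-bla FRET reading. HEK 293T FXR-UAS-bla cells received compound 5 h post-plating and were incubated 16 h at 37 C.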

[4] = qHTS assay to identify small molecule antagonists of the farnesoid-X-receptor (FXR) signaling pathway - cell viability counter screen (AID 743221; active means well fitted cell-killing curve with a large enough effect in the repeat runs, not every such curve was filed as active; further: nearly all actives have a fitted effect of over 50% in size)
How it was run: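 Luminescence from CellTiter-Glo measures cytotoxicity in GeneBLAzer FXR-UAS-bla HEK 293T cells. Cells were exposed to compounds with 50 uM chenodeoxycholic acid (final) for 16 h at 37 C, in wells also used for the reporter readout.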

[5] = molecular target: Vitamin D3 receptor (Homo sapiens) (UniProt P11473); assay: qHTS assay to identify small molecule agonists of the vitamin D receptor (VDR) signaling pathway (AID 743222; calls by dose curve)
How it was run: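 Following 4 h attachment at 37C, VDR-bla cells (2,000 per well) received DMSO-dissolved compounds or controls. After 16 h incubation, LiveBLAzer B/G FRET substrate was added and fluorescence read 2 h later at room temperature.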

[6] = molecular target: Vitamin D3 receptor (Homo sapiens) (UniProt P11473); assay: qHTS assay to identify small molecule antagonists of the vitamin D receptor (VDR) signaling pathway (AID 743223; active means well fitted inhibition curve with a large enough effect in the signal ratio in the repeat runs, not every such curve was filed as active; the % refers to the signal ratio)
How it was run: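 Antagonist mode uses 1alpha,25-dihydroxyvitamin D3 at 3 nM final as stimulus. VDR-bla cells receive compounds in DMSO, incubate 16 h at 37C, then a beta-lactamase FRET substrate for 2 h at room temperature before fluorescence measurement.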

[7] = qHTS assay to identify small molecule agonists of the vitamin D receptor (VDR) signaling pathway - cell viability counter screen (AID 743224); further: series mostly up to about 63 µM; nearly all actives have a fitted effect of over 50% in size
How it was run: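 In parallel with the bla FRET readout, cytotoxicity toward VDR-bla cells after 16 h compound exposure was assessed by CellTiter-Glo, with luminescence recorded after a 30 min room-temperature incubation.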

[8] = molecular target: Bile acid receptor (Homo sapiens) (UniProt Q96RI1); assay: qHTS assay to identify small molecule antagonists of the farnesoid-X-receptor (FXR) signaling pathway (AID 743217; active means well fitted inhibition curve with a large enough effect in the signal ratio in the repeat runs, not every such curve was filed as active; the % refers to the signal ratio)
How it was run: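 FRET fluorescence after 2 h room-temperature LiveBLAzer loading gives the readout. Prior step: FXR-bla HEK 293T cells, seeded and incubated 5 h, received test compounds plus 50 uM final CDCA for 16 h at 37 °C.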

[9] = molecular target: Bile acid receptor (Homo sapiens) (UniProt Q96RI1); assay: qHTS assay to identify small molecule agonists of the farnesoid-X-receptor (FXR) signaling pathway (AID 743220; active means well fitted activation curve with a large enough effect in the signal ratio in the repeat runs, not every such curve was filed as active; the % refers to the signal ratio)
How it was run: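 FXR-UAS-bla HEK 293T cells carrying a UAS-driven beta-lactamase reporter were plated for 5 h at 37C/5% CO2, then exposed to DMSO-dissolved Tox21 10K compounds for 16 h at 37C. A LiveBLAzer B/G FRET substrate was loaded for 2 h at room temperature before fluorescence reading.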

[10] = qHTS assay to identify small molecule antagonists of the peroxisome proliferator-activated receptor delta (PPARd) signaling pathway - cell viability counter screen (AID 743213); further: nearly all actives have a fitted effect of over 50% in size
How it was run: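 Viability counter-screen, qHTS format: PPARd-bla HEK293H, L165041 300 nM final, 17 h compound exposure at 37 C, CellTiter-Glo luminescence after 30 min RT.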

Measured: outcome

Chain of Peroxisome proliferator-activated receptor delta (Homo sapiens) (Q03181 whole entry, looked up): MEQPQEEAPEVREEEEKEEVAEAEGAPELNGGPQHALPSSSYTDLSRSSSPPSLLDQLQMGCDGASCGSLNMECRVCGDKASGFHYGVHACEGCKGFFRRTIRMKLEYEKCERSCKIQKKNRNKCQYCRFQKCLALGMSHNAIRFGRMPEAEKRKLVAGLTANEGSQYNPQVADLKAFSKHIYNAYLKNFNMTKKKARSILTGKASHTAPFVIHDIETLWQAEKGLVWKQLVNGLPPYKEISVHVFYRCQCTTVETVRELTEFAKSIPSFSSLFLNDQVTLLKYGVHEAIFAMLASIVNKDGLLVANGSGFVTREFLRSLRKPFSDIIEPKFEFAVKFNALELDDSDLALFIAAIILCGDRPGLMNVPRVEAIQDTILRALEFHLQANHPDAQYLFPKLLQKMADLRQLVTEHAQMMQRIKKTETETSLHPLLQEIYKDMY
Chain of Bile acid receptor (Homo sapiens) (Q96RI1 whole entry, looked up): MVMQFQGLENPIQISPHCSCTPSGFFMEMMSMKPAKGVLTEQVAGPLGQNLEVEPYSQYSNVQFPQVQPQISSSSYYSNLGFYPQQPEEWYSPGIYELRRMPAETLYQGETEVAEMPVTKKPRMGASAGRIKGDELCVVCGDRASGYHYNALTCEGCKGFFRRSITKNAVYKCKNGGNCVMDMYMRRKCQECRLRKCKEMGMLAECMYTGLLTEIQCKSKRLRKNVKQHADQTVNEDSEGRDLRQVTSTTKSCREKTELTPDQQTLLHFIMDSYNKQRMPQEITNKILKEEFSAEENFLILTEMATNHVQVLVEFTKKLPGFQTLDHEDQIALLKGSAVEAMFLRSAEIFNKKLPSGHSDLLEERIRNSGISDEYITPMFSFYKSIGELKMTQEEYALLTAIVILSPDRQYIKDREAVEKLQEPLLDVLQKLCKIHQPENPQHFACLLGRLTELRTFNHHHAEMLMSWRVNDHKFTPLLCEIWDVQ
Chain of Vitamin D3 receptor (Homo sapiens) (P11473 whole entry, looked up): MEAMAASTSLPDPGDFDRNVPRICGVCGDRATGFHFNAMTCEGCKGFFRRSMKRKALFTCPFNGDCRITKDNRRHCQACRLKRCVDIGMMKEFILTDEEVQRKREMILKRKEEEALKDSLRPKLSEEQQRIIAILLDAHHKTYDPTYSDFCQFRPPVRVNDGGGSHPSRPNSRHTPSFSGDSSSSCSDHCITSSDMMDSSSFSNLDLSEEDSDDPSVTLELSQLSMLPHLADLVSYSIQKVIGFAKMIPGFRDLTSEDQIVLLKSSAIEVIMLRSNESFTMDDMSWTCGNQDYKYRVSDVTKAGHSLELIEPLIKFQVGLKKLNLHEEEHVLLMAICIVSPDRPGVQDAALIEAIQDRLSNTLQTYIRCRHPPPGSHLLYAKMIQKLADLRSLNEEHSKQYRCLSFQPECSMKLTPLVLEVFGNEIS

C[C@@H](CN1CC(=O)NC(=O)C1)N1CC(=O)NC(=O)C1
not listed: [8] | [9] | [10]
inactive: all other assays above

CCCc1ncc(C(=O)O)s1
not listed: [10]
inactive: all other assays above

Cc1cc(O)c(Cl)cc1C
not listed: [5] | [10]
inactive: all other assays above

CCCCCCCCCCCC(C)=O
not listed: [2] | [6]
inactive: all other assays above

COC(=O)/C=C(\C)CCC=C(C)C
inactive: [1] | [2] | [3] | [4] | [6]

CCCC[O][Al]([O]CCCC)[O]CCCC
not listed: [2] | [6]
inactive: all other assays above

C=CC(=O)CC
not listed: [8] | [10]
inactive: all other assays above

Cc1ccc(O)c([N+](=O)[O-])c1
not listed: [10]
inactive: all other assays above

O=C(c1ccccc1)c1cccc(O)c1
not listed: [2] | [8] | [9]
inactive: all other assays above

CC(=O)OCC(=O)[C@@]1(O)CC[C@H]2[C@@H]3CCC4=CC(=O)C=C[C@]4(C)[C@H]3[C@@H](O)C[C@@]21C
not listed: [2] | [8] | [9]
inactive: all other assays above

CCC(C)c1nccnc1OC (stereo unspecified)
not listed: [10]
inactive: all other assays above

CCOC(=O)CC
inactive: [1] | [2] | [8] | [9] | [4] | [7]

Cc1cc(=O)oc2cc(O[C@@H]3SC[C@@H](O)[C@H](O)[C@H]3O)ccc12
not listed: [6] | [10]
inactive: all other assays above

CC/C=C\CCOC(=O)c1ccccc1
not listed: [5] | [10]
inactive: all other assays above

BrCCOc1ccccc1
not listed: [5] | [10]
inactive: all other assays above

C/C=C(\C)C(=O)OC/C=C(\C)CCC=C(C)C
not listed: [8] | [9] | [10]
inactive: all other assays above

CC[C@@]1(c2ccccc2)NC(=O)N(C)C1=O
not listed: [2] | [6]
inactive: all other assays above

CN(C)CCC[C@@]1(c2ccc(F)cc2)OCc2cc(C#N)ccc21
inactive: [1] | [2] | [3] | [4] | [5] | [7]

O=S(=O)(O)c1ccc(Cl)cc1
not listed: [10]
inactive: all other assays above

C[C@]12C=CC(=O)C=C1[C@@H](F)C[C@@H]1[C@@H]2[C@@H](O)C[C@@]2(C)[C@H]1CC[C@]2(O)C(=O)CO
inactive: [1] | [2] | [3] | [4] | [6] | [7]

CC12CCCC=C1C(=O)OC2=O (stereo unspecified)
not listed: [8] | [9] | [10]
inactive: all other assays above

CCN1CCN(C(=O)N[C@@H](C(=O)N[C@@H]2C(=O)N3C(C(=O)O)=C(CSc4nnnn4C)CS[C@H]23)c2ccc(O)cc2)C(=O)C1=O
inactive: [1] | [2] | [3] | [4]

Cc1ccc(NC(N)=O)cc1
inactive: [1] | [2] | [3] | [4] | [6] | [7]

CC(C)c1cc(C(C)C)cc(C(C)C)c1
not listed: [8] | [9] | [10]
inactive: all other assays above

Cc1ccc2ccccc2n1
not listed: [1] | [8] | [9]
inactive: all other assays above

CCC(C)(C)C
not listed: [1] | [2]
inactive: all other assays above

CCCCCCCCS(=O)(=O)O
not listed: [1] | [2] | [5]
inactive: all other assays above

O=C(O)CCCCCCCCCC(=O)O
inactive: [1] | [2] | [3] | [4] | [6] | [7]

Cc1ccc2cccnc2c1
not listed: [1] | [2] | [6]
inactive: all other assays above

Cc1cccc(N)n1
inactive: [1] | [8] | [3] | [4] | [5] | [7]
